In article PMC5540273 (PLoS ONE, 2017):

Assays:
Settings in all cases: concentration: 1 μM, replicates: in singlicate; n = 1
AURKC = system: AURKC
AXL = system: AXL
BIKE = system: T1, BIKE
T1 construct: gene BMP2K

BLK = system: BLK
BMPR1A = system: BMPR1A
BMPR1B = system: BMPR1B
BMPR2 = system: BMPR2
BMX = system: BMX
BRAF = system: BRAF
BRK = system: T2, BRK
T2 construct: gene PTK6

BRSK1 = system: BRSK1
BRSK2 = system: BRSK2
BTK = system: BTK
BUB1 = system: BUB1
CAMK1B = system: CAMK1B
CAMK1D = system: CAMK1D
CAMK1G = system: CAMK1G
CAMK1 = system: CAMK1
CAMK2A = system: CAMK2A
CAMK2B = system: CAMK2B
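Note: KINOMEscan kinase panel screen.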

| Compound | %Inh (AURKC) | %Inh (AXL) | %Inh (BIKE) | %Inh (BLK) | %Inh (BMPR1A) | %Inh (BMPR1B) | %Inh (BMPR2) | %Inh (BMX) | %Inh (BRAF) | %Inh (BRK) | %Inh (BRSK1) | %Inh (BRSK2) | %Inh (BTK) | %Inh (BUB1) | %Inh (CAMK1B) | %Inh (CAMK1D) | %Inh (CAMK1G) | %Inh (CAMK1) | %Inh (CAMK2A) | %Inh (CAMK2B) |
| --- | --- | --- | --- | --- | --- | --- | --- | --- | --- | --- | --- | --- | --- | --- | --- | --- | --- | --- | --- | --- |
| O=C(Nc1n[nH]c2nc(-c3ccco3)c(Br)cc12)c1ccc(CN2CCCC2)cc1.O=C(O)[C@H](O)[C@@H](O)C(=O)O [SB-742352] | 0% | 51% | 0% | 0% | 0% | 0% | 0% | 8% | 0% | 0% | 51% | 24% | 0% | 0% | 0% | 8% | 0% | 0% | 2% | 0% |
| Cl.Fc1ccccc1COc1ccc(Nc2ncnc3ccc(-c4nnc(C(F)(F)F)o4)cc23)cc1Cl [GW424170] | 0% | 0% | 9% | 21% | 0% | 0% | 5% | 1% | 0% | 6% | 0% | 0% | 0% | 0% | 0% | 8% | 0% | 13% | 0% | 0% |
| Cl.Cn1ccc(-c2cccc(Nc3ccnc4cc(-c5nccs5)ccc34)c2)n1 [GW525701] | 0% | 0% | 0% | 15% | 0% | 0% | 16% | 0% | 0% | 5% | 0% | 38% | 0% | 62% | 3% | 3% | 38% | 0% | 0% | 0% |
| CCn1c(-c2ccncc2)nc2cnccc21 [SB-735216] | 0% | 24% | 8% | 0% | 4% | 0% | 24% | 17% | 19% | 3% | 0% | 0% | 28% | 15% | 45% | 6% | 0% | 0% | 0% | 0% |
| O=C(c1ccc(-c2cc(-c3c[nH]nc3-c3ccccn3)ccn2)cc1)N1CCCC1 [GW792479] | 0% | 0% | 18% | 9% | 0% | 9% | 0% | 12% | 0% | 0% | 0% | 2% | 24% | 20% | 0% | 30% | 0% | 32% | 1% | 5% |
| Nc1nc(-c2cccnc2)c(-c2ccnc3ccccc23)s1 [GW684083] | 10% | 7% | 34% | 58% | 0% | 55% | 28% | 34% | 0% | 9% | 10% | 0% | 8% | 58% | 0% | 6% | 0% | 8% | 0% | 0% |
| Oc1ccc2ncnc(Nc3ccc(OCc4ccccc4)cc3)c2c1 [GI262866] | 34% | 5% | 20% | 31% | 0% | 0% | 0% | 0% | 0% | 4% | 2% | 0% | 4% | 18% | 1% | 4% | 0% | 17% | 0% | 0% |
| Nc1nc(-c2ccc3c(N)n[nH]c3c2)cc(N2CCCCC2)n1 [GSK2228768] | 23% | 0% | 56% | 4% | 0% | 0% | 0% | 0% | 0% | 0% | 5% | 0% | 0% | 21% | 8% | 5% | 0% | 13% | 0% | 0% |
| CC(=O)Nc1n[nH]c2ncc(-c3ccccc3)cc12 [SB-548492] | 32% | 21% | 7% | 28% | 30% | 21% | 47% | 13% | 0% | 0% | 21% | 0% | 0% | 0% | 0% | 18% | 0% | 35% | 4% | 0% |
